In assay [1] the test system is HCC1937. The assay can be described thus: relative cell viability, compound + erastin, vs DMSO (fraction of DMSO control); higher = less growth inhibition. The note with it: 72 h.
For assay [2], the system named is MDA-MB-231. The assay is described as above. To be noted: 72 h.

SMILES strings stand for the structures. Counter-ions that a name gives are not always drawn.
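Also: viability read by CCK-8 kit in 96-well plates, part of a combination screen pairing lipid-metabolism-targeting compounds with erastin.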

Turning to `N[C@@H](Cc1c[nH]cn1)C(=O)O` [histidine] + CCOc1ccccc1-n1c(C(C)N2CCN(C(=O)COc3ccc(Cl)cc3)CC2)nc2ccccc2c1=O [erastin], the relative cell viability in assay [1] was determined as 0.592; in assay [2], 0.706.

As for `COc1ccc(N(C(=O)Nc2c(C)cccc2C)c2cc(Nc3ccc(N4CCN(C)CC4)cc3)ncn2)c(OC)c1` + CCOc1ccccc1-n1c(C(C)N2CCN(C(=O)COc3ccc(Cl)cc3)CC2)nc2ccccc2c1=O [erastin], the figures for the relative cell viability in assay [1] and in assay [2] were 0.553 and 0.852, respectively.

Take `O=C(O)CN(CC(=O)O)c1ccccc1OCCOc1ccccc1N(CC(=O)O)CC(=O)O` + CCOc1ccccc1-n1c(C(C)N2CCN(C(=O)COc3ccc(Cl)cc3)CC2)nc2ccccc2c1=O [erastin]: the relative cell viability in assay [1] stood at 0.597; in assay [2] it was 0.765.

With `COc1cc(N(C)C)cc(CN(C)CCc2ccc([N+](=O)[O-])cc2)c1O` [CDC25 Phosphatase Inhibitor I] + CCOc1ccccc1-n1c(C(C)N2CCN(C(=O)COc3ccc(Cl)cc3)CC2)nc2ccccc2c1=O [erastin], the figures for the relative cell viability in assay [1] and in assay [2] were 0.663 and 0.781, respectively.

As for `CC(C)[C@H](N=C(NS(=O)(=O)c1ccc(Cl)cc1)N1C[C@H](c2ccccc2)C(c2ccc(Cl)cc2)=N1)C(N)=O` + CCOc1ccccc1-n1c(C(C)N2CCN(C(=O)COc3ccc(Cl)cc3)CC2)nc2ccccc2c1=O [erastin], the relative cell viability in assay [1] was determined as 0.483; in assay [2], 0.429.

As for `CCCc1cc(-c2nc(-c3ccc(NS(C)(=O)=O)cc3)cs2)ccn1` + CCOc1ccccc1-n1c(C(C)N2CCN(C(=O)COc3ccc(Cl)cc3)CC2)nc2ccccc2c1=O [erastin], the relative cell viability in assay [1] worked out at 0.394; in assay [2], 0.651.

Consider `CC(C)n1c(/C=C/C(O)CC(O)CC(=O)O)c(-c2ccc(F)cc2)c2ccccc21` (centres undefined) [Fluvastatin sodium salt] + CCOc1ccccc1-n1c(C(C)N2CCN(C(=O)COc3ccc(Cl)cc3)CC2)nc2ccccc2c1=O [erastin], for which the relative cell viability in assay [1] is 0.58; in assay [2] it was 0.869.

Take `COc1ccc(-c2coc3cc(OC)ccc3c2=O)cc1` [4',7-Dimethoxyisoflavone] + CCOc1ccccc1-n1c(C(C)N2CCN(C(=O)COc3ccc(Cl)cc3)CC2)nc2ccccc2c1=O [erastin]: the values for the relative cell viability in assay [1] and in assay [2] were 0.313 and 0.427, respectively.

`Cc1nc2ccc(NCc3cccc(C(F)(F)F)c3)cc2n(CCNC(=O)CO)c1=O` + CCOc1ccccc1-n1c(C(C)N2CCN(C(=O)COc3ccc(Cl)cc3)CC2)nc2ccccc2c1=O [erastin]: the relative cell viability worked out at 0.618 in assay [1] and 0.89 in assay [2].

In the case of `O=C(Nc1cccnc1)N1CCC(Cc2cccc(Oc3ccc(C(F)(F)F)cn3)c2)CC1` + CCOc1ccccc1-n1c(C(C)N2CCN(C(=O)COc3ccc(Cl)cc3)CC2)nc2ccccc2c1=O [erastin], the figures for the relative cell viability in assay [1] and in assay [2] were 0.663 and 0.374, respectively.

`Fc1ccc(-c2c3cccc(C(F)(F)F)c3nn2Cc2ccc(F)cc2Cl)cc1` + CCOc1ccccc1-n1c(C(C)N2CCN(C(=O)COc3ccc(Cl)cc3)CC2)nc2ccccc2c1=O [erastin]: the relative cell viability in assay [1] came to 0.797; in assay [2] it was 0.509.

With `CC(=O)c1c(C)cc2cccc(O)c2c1O` [Nepodin] + CCOc1ccccc1-n1c(C(C)N2CCN(C(=O)COc3ccc(Cl)cc3)CC2)nc2ccccc2c1=O [erastin], the figures for the relative cell viability in assay [1] and in assay [2] were 0.7 and 0.766, respectively.

For the compound `O=C(O)C(O)Cc1ccc(O)c(O)c1` (centres undefined) [Sodium Danshensu] + CCOc1ccccc1-n1c(C(C)N2CCN(C(=O)COc3ccc(Cl)cc3)CC2)nc2ccccc2c1=O [erastin], the relative cell viability worked out at 0.746 in assay [1] and 0.968 in assay [2].

Take `C/C=C(\CC[C@@H](C)[C@H]1CC[C@H]2[C@@H]3CC=C4C[C@@H](O)CC[C@]4(C)[C@H]3CC[C@]12C)C(C)C` [Fucosterol] + CCOc1ccccc1-n1c(C(C)N2CCN(C(=O)COc3ccc(Cl)cc3)CC2)nc2ccccc2c1=O [erastin]: the relative cell viability in assay [1] was found to be 0.685; in assay [2], 0.881.

With `CCCCCCCCCCCCCCOc1ccc(C(=O)OCC(=O)N(C)CC(=O)OCC)o1` [Olumacostat Glasaretil] + CCOc1ccccc1-n1c(C(C)N2CCN(C(=O)COc3ccc(Cl)cc3)CC2)nc2ccccc2c1=O [erastin], the relative cell viability in assay [1] came to 0.549; in assay [2], 0.477.

As for `CN1CCN(C(=O)C2C(C(=O)O)[C@H]3CC[C@@H]2O3)CC1` (some centres undefined) + CCOc1ccccc1-n1c(C(C)N2CCN(C(=O)COc3ccc(Cl)cc3)CC2)nc2ccccc2c1=O [erastin], the relative cell viability in assay [1] worked out at 0.278; in assay [2], 0.394.

`c1cc(-c2cnn3cc(-c4ccc(OCCN5CCCCC5)cc4)cnc23)ccn1` [Dorsomorphin dihydrochloride] + CCOc1ccccc1-n1c(C(C)N2CCN(C(=O)COc3ccc(Cl)cc3)CC2)nc2ccccc2c1=O [erastin]: the relative cell viability in assay [1] was found to be 0.0948; in assay [2], 0.362.

The record behind these values is the supplement of paper PMC9492666.
